Measured values reported in paper PMC4336329 (PLoS ONE, 2015).
About 14,000 (4.5%) of roughly 310,000 compounds showed an effect of 50% or more. The effect is printed as a negative number. The full list was thinned out, with strong results kept by preference.

biological target: human ether-à-go-go-related gene (hERG) potassium channel (human, UniProt Q12809); assay: primary screen, population patch clamp on CHO cells stably expressing hERG; higher = less effect of the substance
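Further: peak tail current of the secondary pulse compared with the same well before compound.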

Sequence of human ether-à-go-go-related gene (hERG) potassium channel (Q12809 whole entry, looked up): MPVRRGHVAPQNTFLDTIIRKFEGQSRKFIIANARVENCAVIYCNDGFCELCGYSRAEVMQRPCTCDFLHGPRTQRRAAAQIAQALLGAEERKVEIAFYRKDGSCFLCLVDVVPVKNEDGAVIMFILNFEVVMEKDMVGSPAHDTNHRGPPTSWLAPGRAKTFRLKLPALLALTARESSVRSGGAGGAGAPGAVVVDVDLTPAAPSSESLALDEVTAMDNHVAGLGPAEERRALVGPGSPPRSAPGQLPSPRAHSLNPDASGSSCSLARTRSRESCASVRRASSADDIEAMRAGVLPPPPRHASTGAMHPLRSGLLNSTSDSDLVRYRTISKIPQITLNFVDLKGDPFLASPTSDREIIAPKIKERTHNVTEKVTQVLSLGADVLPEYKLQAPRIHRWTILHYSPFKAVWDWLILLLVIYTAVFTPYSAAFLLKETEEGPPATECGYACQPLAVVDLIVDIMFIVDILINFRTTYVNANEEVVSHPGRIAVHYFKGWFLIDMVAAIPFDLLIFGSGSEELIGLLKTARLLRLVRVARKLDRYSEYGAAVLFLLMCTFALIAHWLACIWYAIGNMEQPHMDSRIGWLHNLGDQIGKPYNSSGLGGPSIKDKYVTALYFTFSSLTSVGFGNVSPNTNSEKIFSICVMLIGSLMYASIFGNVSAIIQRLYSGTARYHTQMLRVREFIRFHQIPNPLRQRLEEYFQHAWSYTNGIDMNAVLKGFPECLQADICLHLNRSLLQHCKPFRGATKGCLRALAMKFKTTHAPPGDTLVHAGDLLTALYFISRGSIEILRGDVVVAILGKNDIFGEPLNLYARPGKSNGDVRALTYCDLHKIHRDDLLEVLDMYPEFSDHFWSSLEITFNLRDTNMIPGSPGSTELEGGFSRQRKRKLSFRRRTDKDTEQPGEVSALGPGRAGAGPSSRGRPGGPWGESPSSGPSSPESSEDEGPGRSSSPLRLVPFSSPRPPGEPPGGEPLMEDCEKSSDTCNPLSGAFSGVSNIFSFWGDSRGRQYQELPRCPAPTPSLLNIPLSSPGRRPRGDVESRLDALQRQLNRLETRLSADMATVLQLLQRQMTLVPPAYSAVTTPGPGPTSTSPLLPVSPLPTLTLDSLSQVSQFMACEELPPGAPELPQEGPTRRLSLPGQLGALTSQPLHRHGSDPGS

SMILES | hERG current change (%, negative = inhibition) at 10uM [%]
O=C(COc1ccc(F)cc1)Nc1nnc(-c2ccncc2)s1 | -6.52
O=C(CN1CCN(c2ccccn2)CC1)Nc1ccccc1F | 1.45
Cc1nnsc1C(=O)N1CCCC(N2CCN(c3ccc(F)cc3)CC2)C1 (centres unmarked) | -12.3
COc1ccc(C2C(C#N)=C(N)OC3=C2C(=O)CC(C)(C)C3)cc1Cn1cc([N+](=O)[O-])cn1 (centres unmarked) | -6.92
CC(C)CN1CCN(Cc2ccc(Oc3ncccn3)cc2)CC1CCO (centres unmarked) | -28.5
COc1ccc(-c2cc(C#N)nc(N3CCNCC3)n2)cc1 | -79.3
O=C(c1ccco1)c1cn(CC(=O)N2CCCCC2)c2ccccc12 | -6.34
COC(=O)c1ccc(C(=O)OC)c(NC(=O)CCS(=O)(=O)Cc2ccccc2)c1 | -2.41
CCOC(=O)c1ccc(NC(=O)N2CCCCC2)cc1 | 3.33
COc1ccc(NC(=S)NC2CC3CCC(C2)N3Cc2ccco2)cc1 (centres unmarked) | -30.1
CC(C)CCN1CCN(Cc2ccc(Oc3ncccn3)cc2)CC1CCO (centres unmarked) | -9.21
COC(=O)c1nnn(-c2nonc2N)c1CSCCO | 14.6
C=C(C)C(=O)Nc1cccc(C2=NOC3(C2)C[C@@H](C(N)=O)N(C(=O)C(=C)C)C3)c1 (some centres unmarked) | 7.14
COc1ccc(CCNC(=O)c2cc(S(=O)(=O)N(C)c3ccccc3)ccc2Cl)cc1 | -16.6
O=C(Nc1ccccc1OC(F)F)c1ccc(Br)o1 | -20.9
Cn1cc(Br)c(C(=O)NNC(=O)Cc2ccc(Cl)cc2)n1 | 3.6
O=C(CN1CCN(Cc2ccccc2)CC1)N/N=C/c1ccccc1F | -29.3
CCCCOc1c(Br)cc(CNCCCN2CCOCC2)cc1OC.Cl | -35
CCN1C(=O)C(CC(=O)Nc2ccc(OC)cc2)N(CCc2ccc(OC)cc2)C1=S (centres unmarked) | -1.17
Cc1ccc(N2CCN(C(=O)c3cccs3)CC2)c(C)c1 | -10.6
O=C(CCC(=O)N1CCCC1)Nc1ccc([N+](=O)[O-])cc1 | -1.25
CCOc1ccc2nc(NC(=O)Nc3cccs3)sc2c1 | 18
CCOC(=O)c1[nH]c(C)c(C(=O)N2CCc3ccccc32)c1C | -12.6

SMILES | hERG current change (%, negative = inhibition) at 10uM [%]
O=C(CN1CCN(c2ccccc2)CC1)Nc1ccc(F)cc1 | -39.7
CCOC(=O)C1CCN(C(=O)Cc2ccc(C)cc2)CC1 | -1.62
CCC(C)[C@H](NC(=O)N1CC(=O)Nc2ccccc21)C(=O)N1CCC[C@@H]1C(=O)O (some centres unmarked) | 13.5
Cn1nc([N+](=O)[O-])nc1Oc1ccccc1C(=O)N1CCOCC1 | 17.4
C[C@@H](CN1CCC(Cc2ccccc2)CC1)[C@@H](O)c1ccc(O)cc1.Cl | -71.3
COc1ccc(C(=O)NCC(=O)OCC(=O)c2ccc3c(c2)NC(=O)CO3)cc1OC | -22
N#Cc1ccc(NC(=O)CN2CCN(c3ccccn3)CC2)cc1 | -71.9
CC(=O)N1N=C(c2cccs2)CC1c1cccc([N+](=O)[O-])c1 (centres unmarked) | -51.6
COc1ccc2[nH]c(=O)c(CN(Cc3cccs3)C(=S)Nc3ccccc3)cc2c1 | 16.7
CSc1ccccc1OCc1cc(C(=O)N2CCN(C)C(c3ccccc3)C2)no1 (centres unmarked) | -5.98
O=C(CSc1nncs1)Nc1cc(-c2ccccc2)nn1-c1ccccc1 | -39.1
CC(=O)Nc1nc(-c2cccc3ccccc23)cs1 | -9.32
O=C(NCCN1CCN(c2ccc([N+](=O)[O-])cc2)CC1)NCc1ccccc1 | -67.7
Cc1ccc(C2=NN(C(=O)CSc3nnnn3C)C(c3ccco3)C2)cc1 (centres unmarked) | 17.1
CCN(CC(=O)NCc1ccc(F)cc1)C(=O)COc1ccc(C)c(C)c1 | -53.6
Cc1n[nH]c(=O)nc1NCc1ccccc1Cl | 3.23
COc1ccc(Cl)cc1NC(=O)NCC1CCN(Cc2cc(C)ccc2C)CC1 | -67.7
O=S(=O)(NCC(c1ccco1)N1CCN(c2ccc(F)cc2)CC1)c1ccc(F)cc1 (centres unmarked) | -0.721
O=c1[nH]c(=O)n(CCC2=CCCCC2)c(O)c1C=NC1CCN(Cc2ccccc2)CC1 | -58.6
COc1cccc(NC(=O)CC(c2ccc(OC(C)C)cc2)c2ccccc2OC)c1 (centres unmarked) | 1.26
CC(=O)Nc1n[nH]c(-c2ccc(C)cc2)c1C | 4.49
CCO[C@H]1OC(C(=O)N2CCCCCCC2)=C[C@@H](c2ccc(C(F)(F)F)cc2)[C@@H]1CCCO | -50.5
CC(C)OCCCn1c(=O)c2ccccc2n2c(CCC(=O)O)nnc12 | 29.3

SMILES | hERG current change (%, negative = inhibition) at 10uM [%]
Cc1nn(C(=O)CCC(=O)NCc2ccccc2Cl)c2ccccc12 | 15.2
Cc1cccn2c(=O)c3cc(C(=O)NCCc4ccccc4)c(=N)n(Cc4ccco4)c3nc12 | -74
COc1ccc(NC(=S)NCCC(c2ccccc2)c2ccccc2)c(OC)c1 | 2.53
CCN1CCCC1Cn1cnc2c([nH]c3ccc(Cl)cc32)c1=O (centres unmarked) | -76.5
CCCCn1c(=O)c(CCC(=O)OCC(=O)NC(=O)NCCC(C)C)nc2ccccc21 | -9.31
O=C(OCC(=O)c1ccc(Cl)cc1Cl)c1cnccn1 | -58.3
COc1ccc(C(=O)C2CCCN(C(=O)c3cc(C)on3)C2)cc1F (centres unmarked) | -6.98
O=C(c1ccc2nc(-c3ccco3)c(-c3ccco3)nc2c1)N1CCN(c2ncccn2)CC1 | -67.8
COc1ccc(CCNCc2c(OC)ccc3ccccc23)cc1.O=C(O)C(=O)O | -44.9
CC(Sc1nncn1C)C(=O)NCc1ccc2c(c1)OCO2 (centres unmarked) | 34.9
COc1ccc(CN2C(=O)CN(C3CCCCCC3)C(=O)C2c2ccc(F)cc2)cc1 (centres unmarked) | 3.27
COC(=O)c1ccccc1OCCN1CCCCCC1.O=C(O)C(=O)O | -46.2
Cc1cccc(NC(=O)CSc2nccn2Cc2ccco2)c1 | 0.772
Cc1ccc2c(c1)[C@@H]1CN(C)CC[C@@H]1N2S(=O)(=O)c1ccc([N+](=O)[O-])cc1.Cl | -75
CCOc1ccc(N2C(=O)CC(N3CCN(c4ccc(Cl)cc4)CC3)C2=O)cc1 (centres unmarked) | 18.5
COc1ccc(NC(=O)N2CCN(c3ccc([N+](=O)[O-])cc3)CC2)cc1OC | -73.2
O=C(CSc1nnc(CNC(=O)c2ccccc2)o1)c1ccc(Cl)cc1 | -30.3
Cc1cccc(C(=O)NCC(=O)NC(C)c2ccc(-n3ccnc3)cc2)c1 (centres unmarked) | -68.5
COc1ccccc1CNCc1ccc(C)cc1.O=C(O)C(=O)O | -6.14
Cc1ccc(NC(=O)N2CCN(C/C=C/c3ccccc3)CC2)cc1 | -44.6
Cn1c(N)c(C(=O)COC(=O)CSc2ccc(Cl)cc2)c(=O)n(C)c1=O | -61.2
COc1ccc(N2CCN(CC(=O)Nc3ccc(C)cc3)CC2)cc1 | -18.7
COc1ccc(/C=C/C(=O)NC(=S)N2CCN(c3ccccn3)CC2)cc1 | -6.85

SMILES | hERG current change (%, negative = inhibition) at 10uM [%]
CCNC(=O)C(=O)Nc1ccc([N+](=O)[O-])cc1 | 2.37
CC(=O)NCC(=O)N1CCCC(C(=O)c2ccc3c4c(cccc24)CC3)C1 (centres unmarked) | 8.94
O=C(c1ccc(Cl)cc1)C1CCCN(Cc2cccc3cnccc23)C1 (centres unmarked) | -44.8
C#CCNC(=O)C1=C[C@H](c2coc3ccccc3c2=O)C[C@H](OCCCCO)O1 | -45
C=CCS(=O)(=O)N1CCCC(N(C)CCc2ccc(OC)c(OC)c2)C1 (centres unmarked) | -16.1
CCOc1ccccc1C(=O)N1CCC(C(=O)c2ccc(F)cc2)CC1 | -25.2
CSCCC(NC(=O)COc1ccccc1)C(=O)OCC(=O)c1ccccc1 (centres unmarked) | 4.14
CCCN1Cc2cccc(C(=O)NC(CC(=O)OCC)c3ccc(OCC)c(OC)c3)c2C1=O (centres unmarked) | -31.2
Cc1cccc(-n2ccnc2SCC(=O)Nc2ccc3c(c2)OCCO3)c1 | -14
C/C(=N\NC(=O)c1ccccc1O)c1ccc(NC(=O)c2ccccc2)cc1 | 15.3
CCSc1nnc(-c2cccc(S(=O)(=O)N(C)C)c2)n1-c1cc(OC)ccc1OC | -49.8
CCOC(=O)Cc1csc(NC(=O)Cc2ccc([N+](=O)[O-])cc2)n1 | -64.9
COc1cc(C2C(C(=O)c3ccco3)=C(O)C(=O)N2CC2CCCO2)ccc1O (centres unmarked) | 2.25
O=C(NCC(c1cccs1)N1CCOCC1)C1CCN(S(=O)(=O)c2c(Cl)cccc2Cl)CC1 (centres unmarked) | -27.3
COCCn1nnnc1C(c1ccc(OC)cc1)N1CCN(C(=O)c2ccco2)CC1.Cl (centres unmarked) | -4.77
O=C(Nc1ccc(S(=O)(=O)NCc2ccco2)cc1)c1ccc2ccccc2n1 | -0.235
O=C(NCc1ccc(F)cc1)N[C@@H](Cc1ccccc1)C(=O)O | 7.44
Cc1[nH]n(-c2ccccc2)c(=O)c1/C=N/N1C(=O)c2cccc3cccc(c23)C1=O | 3.73
Cc1ccccc1N1CCN(CC(=O)Nc2ccccc2C(=O)NC2CC2)CC1 | -62.4
CCOC(=O)C1(Cc2ccc(Cl)cc2)CCN(C(=O)c2ccoc2)CC1 | -49.4
